Laboratory results taken from PubChem BioAssay AID504652 (National Center for Advancing Translational Sciences (NCATS), 2011).
Among all 360,000 compounds or so, about 11,000 (3.1%) were called active. Rule as the data show it: active = activity change below about -30%; inactive = the rest. What follows is part of a selection rich in actives, with near analogues and random picks from the rest.
% is scaled to controls: 0 for no effect and ±100 for the full control effect.

These molecules were tested against D(1A) dopamine receptor (Homo sapiens) (UniProt P21728) (assay: Antagonist of Human D 1 Dopamine Receptor: qHTS). Settings: HEK293 TREx D1 cells, calcium flux, dopamine EC80; at 10 µM; active compounds read low.
D(1A) dopamine receptor (Homo sapiens), sequence (P21728 whole entry, looked up): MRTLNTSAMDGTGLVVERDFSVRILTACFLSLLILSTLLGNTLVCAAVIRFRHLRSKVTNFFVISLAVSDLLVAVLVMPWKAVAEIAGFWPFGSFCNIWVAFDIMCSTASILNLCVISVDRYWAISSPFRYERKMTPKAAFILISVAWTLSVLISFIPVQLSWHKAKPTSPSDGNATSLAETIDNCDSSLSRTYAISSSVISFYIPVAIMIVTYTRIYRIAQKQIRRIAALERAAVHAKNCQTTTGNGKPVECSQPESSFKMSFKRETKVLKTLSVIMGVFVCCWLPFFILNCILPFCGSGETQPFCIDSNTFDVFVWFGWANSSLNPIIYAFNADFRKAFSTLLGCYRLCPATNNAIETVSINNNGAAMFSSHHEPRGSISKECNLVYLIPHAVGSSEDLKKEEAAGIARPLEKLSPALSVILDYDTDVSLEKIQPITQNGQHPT
In short: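 Antagonism measured as reduced calcium response to an EC80 dopamine addition following 180 s compound pre-read; cells were inducible HEK293 Trex D1 plated overnight at 30 C, read kinetically at 1 cycle/sec.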
For `CC(C)n1c(=O)c(C=Nc2ccc(Br)cc2)c(O)n(Cc2ccco2)c1=O`, the activity change, negative = inhibition was 14% (inactive).
With `O=C(CN1CCCCC1)Nc1ccc(Br)cc1C(=O)c1ccccc1Cl` the activity change, negative = inhibition was -26.5% (inactive).
`CCc1nc2ccccc2c(=O)n1-c1cccc(OC)c1` was tested, and the activity change, negative = inhibition was 2.19% (inactive).
`COC(=O)C1=C(c2ccc(C(C)=O)cc2)C[C@@H]2CC[C@H]1N2C(=O)NCCNC(C)=O` was tested, and the activity change, negative = inhibition was 24% (inactive).
In the case of `CC(=NC1CCN(Cc2ccccc2)CC1)c1c(O)n(C)c(=O)n(C)c1=O`, the activity change, negative = inhibition is reported as -0.272% (inactive).
With `COc1ccc(CNCCc2c[nH]c3ccccc23)cc1OC` the activity change, negative = inhibition was -8.11% (inactive).
In the case of `CC(C)c1ccc(OCC(=O)N2CCN(C)CC2)c(Br)c1`, the activity change, negative = inhibition is reported as -34.7% (active).
With `Cn1c(O)c(C=Nc2ccc3c(c2)CCC3)c(=O)n(C)c1=O` the activity change, negative = inhibition was -5.53% (inactive).
For `COC(=O)C1=C(c2ccc(-c3ccccc3)c(F)c2)C[C@@H]2CC[C@H]1N2C(=O)NCc1ccc(F)cc1`, the activity change, negative = inhibition was -0.711% (inactive).
With `Cc1nn(-c2ccccc2)c(C)c1NC(=O)COC(=O)Cc1ccccc1` the activity change, negative = inhibition was -0.424% (inactive).
In the case of `NCCc1ccc(S(=O)(=O)F)cc1`, the activity change, negative = inhibition is reported as -35.8% (active).
`NCC(O)c1ccc(O)cc1` (stereo not drawn) was tested, and the activity change, negative = inhibition was -66.9% (active).
`C=CCn1c(O)c(/C=N/N2CCOCC2)c(=O)[nH]c1=S` was tested, and the activity change, negative = inhibition was 6.62% (inactive).
`Cn1cc(/C=C/c2nc3ccccc3c(=O)n2-c2ccccc2)c2ccccc21` was tested, and the activity change, negative = inhibition was 11% (inactive).
With `CCOCCc1c(O)[nH]c(=S)[nH]c1=O` the activity change, negative = inhibition was -33.1% (active).
With `O=C(CCN1CCCCC1)NCC(=O)Nc1ccc(Br)cc1C(=O)c1ccccc1` the activity change, negative = inhibition was -20.3% (inactive).
With `CN(c1ccccc1)c1ccc([N+](=O)[O-])c2nonc12` the activity change, negative = inhibition was 0.138% (inactive).
`CN1CCc2cc3c(cc2[C@H]1[C@@H]1OC(=O)c2c1ccc1c2OCO1)OCO3` was tested, and the activity change, negative = inhibition was -19.5% (inactive).
`Cc1ccc(C(C)C)c(OCC(=O)N2CCN(CC(=O)N3CCOCC3)CC2)c1` was tested, and the activity change, negative = inhibition was 1.15% (inactive).
In the case of `O=C(CCNS(=O)(=O)c1ccccc1)Nc1ccc(Cl)cc1C(=O)c1ccccc1`, the activity change, negative = inhibition is reported as -6.99% (inactive).
`CC(C)c1ccc(OCC(=O)N2CCCN(C)CC2)cc1` was tested, and the activity change, negative = inhibition was -12.3% (inactive).
In the case of `CCN1C(=O)C(=Cc2c(C)n(CC(=O)NCC3CCCO3)c3ccccc23)C(=O)N(CC)C1=S` (stereo not drawn), the activity change, negative = inhibition is reported as -0.95% (inactive).
`Cc1ccccc1NC(=O)COC(=O)c1cc(C)n(C2CC2)c1C` was tested, and the activity change, negative = inhibition was 2.42% (inactive).
For `COc1ccc(-c2nc(CS(=O)CC(=O)N3CCC4(CC3)OCCO4)c(C)o2)cc1` (stereo not drawn), the activity change, negative = inhibition was -3.25% (inactive).
For `CC(Cc1ccccc1)NCCC(c1ccccc1)c1ccccc1` (stereo not drawn), the activity change, negative = inhibition was 15.9% (inactive).
For `COC(=O)C1=C(c2cccc(OCc3ccccc3)c2)C[C@@H]2CC[C@H]1N2C(=O)NNCc1ccccc1`, the activity change, negative = inhibition was -14.3% (inactive).
`OC(Cn1c2ccccc2c2ccccc21)C[n+]1ccccc1` (stereo not drawn) was tested, and the activity change, negative = inhibition was 13.9% (inactive).
`COc1ccc(C2NCc3ccc4c(c3-n3cccc32)OCO4)cc1OC` (stereo not drawn) was tested, and the activity change, negative = inhibition was -8.31% (inactive).
In the case of `Cc1ccc(-n2c(/C=C/c3cccc(C(F)(F)F)c3)nc3ccccc3c2=O)cc1`, the activity change, negative = inhibition is reported as 11.5% (inactive).
`CNC(=O)O/N=C(\N)Cc1csc2ccccc12` was tested, and the activity change, negative = inhibition was -21.2% (inactive).
`CN(C)CC1CCCCC1=O` (stereo not drawn) was tested, and the activity change, negative = inhibition was 9.1% (inactive).
In the case of `COC(=O)C1=C(c2ccc(Cl)c(C(F)(F)F)c2)C[C@@H]2CC[C@H]1N2C(=O)NC(C)C`, the activity change, negative = inhibition is reported as -3.99% (inactive).
With `Cn1cc(C(=O)OCC(=O)N2CCCC2)c2ccccc21` the activity change, negative = inhibition was -0.659% (inactive).
`Cc1ccc(Cn2c(C)c3cnn(CC(=O)N4CCC5(CC4)OCCO5)c(=O)c3c2C)cc1` was tested, and the activity change, negative = inhibition was -49.4% (active).
In the case of `CC(C)(C)[C@]1(O)C[C@@H]2OC(=O)C[C@@]23C(=O)O[C@@H]2OC(=O)[C@H](O)[C@]213`, the activity change, negative = inhibition is reported as 0.221% (inactive).
In the case of `CC(C)c1c(CN(C)C(C)Cc2ccccc2)n(C)n(-c2ccccc2)c1=O` (stereo not drawn), the activity change, negative = inhibition is reported as -2.93% (inactive).
`Cc1ccc(NC(=O)N(Cc2ccc3c(c2)OCO3)C2CCN(Cc3ccccc3)CC2)cc1F` was tested, and the activity change, negative = inhibition was 2.05% (inactive).
`CSc1nc2ccc(C)cc2c(=O)n1-c1cccnc1` was tested, and the activity change, negative = inhibition was 7.08% (inactive).
In the case of `Cn1c(O)c(C(=Nc2ccc(F)cc2)c2ccccc2)c(=O)n(C)c1=O`, the activity change, negative = inhibition is reported as -33.5% (active).
With `COC(=O)C1=C(c2ccc3ccccc3c2)C[C@@H]2CC[C@H]1N2C(=O)NCCO` the activity change, negative = inhibition was -40.5% (active).
With `Cc1ccc(-c2cc(C(=O)N3CCC4(CC3)OCCO4)no2)cc1` the activity change, negative = inhibition was -7.04% (inactive).
For `CCN1CCN(c2ccc([N+](=O)[O-])cc2C#N)CC1`, the activity change, negative = inhibition was 1.99% (inactive).
In the case of `O=C(CCCn1c(=O)[nH]c2cc(Cl)ccc2c1=O)N1CCC2(CC1)OCCO2`, the activity change, negative = inhibition is reported as -7.09% (inactive).
